Pf Dd2 inh – Plasmodium falciparum Dd2 growth inhibition; 120,000 tested, 4.3% active; P. falciparum Dd2 growth, SYBR Green, 72 h; Potency, µM (top dose mostly 28.9 µM), hits mostly inhibitors; active = well fitted inhibition curve with a large enough effect; note: nearly all actives have a fitted effect of over 65% in size
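Readout: SYBR Green fluorescence, 485 nm excitation, 535 nm emission, after ~16 h lysis at 37C. Before that, Dd2-infected red cells (2.5% hematocrit) grew 72 h with compound, 29 uM top final concentration.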
Large screens that a line does not name were inactive; ! = not active in a repeat. This excerpt belongs to a sample that is enriched for hits.

COc1ccc(C(=O)c2c(N)c(-c3nc(-c4ccc5c(c4)OCO5)cs3)c3ccccn23)cc1	none
COc1ccc(N2CCN(CCCNC(=O)Nc3ccccc3)CC2)cc1	none
COc1ccc(-c2cc(CNc3ncncn3)no2)cc1	none
CCc1ccc(CNC(=O)c2cc(-c3ccc(Br)s3)nc3ccccc23)cc1	none
O=c1[nH]c(C2CCCN(Cc3cccc(Cl)c3)C2)nc2ccc(F)cc12 (stereo not drawn)	Pf Dd2 inh 10µM!
CCCS(=O)(=O)N1CCC(N2C(=O)C(OC)C23CCOCC3)CC1 (stereo not drawn)	none
CN(C(=O)Cn1cccc1-c1nc(-c2ccc(F)cc2)no1)c1ccccc1	none
CC(C)CNC(=O)CCC1CCN(S(=O)(=O)c2ccccc2F)CC1	none
C[S+](=O)([O-])N1CCC(Cn2ccc3c(N4CCOCC4)nc(-c4cccc5[nH]ncc45)cc32)CC1	none
O=C(c1cccc(-n2cccn2)c1)N1CCOCC(O)(CN2CCCC2)C1 (stereo not drawn)	none
COc1ccc(CN2Cc3cc(NC(=O)Cc4ccc(F)cc4)ccc3OCC2=O)c(OC)c1	none
CCC1=Nc2cc(C(=O)NCCC(C)C)ccc2Sc2ccc(Br)cc21	Pf Dd2 inh 13µM
COCc1cc(=O)n(CC(=O)Nc2ccc(C)cc2Cl)c(N2CCOCC2)n1	none
COc1cccc(NC(=O)C2CC(=O)N(c3n[nH]c4cccc(F)c34)C2)c1 (stereo not drawn)	none
C=CCCC(CN1CCCOCC1)Oc1ccc(Cn2ccnc2)cn1 (stereo not drawn)	none
CCc1nc(-c2c3n(c(=O)n(Cc4ccccc4)c2=O)CCCCC3)no1	none
O=C(C1CCc2nnc(-c3ccc(Cl)cc3Cl)n21)N1CCN(c2ncccn2)CC1 (stereo not drawn)	none
CC[C@H](C)[C@H](N)C(=O)N1CCC2(CC1)Nc1ccccc1NC2=O	none
Cc1ccc(C)c2c(C)c(C(=O)N3CCCC(O)(CN4CCCC4)C3)[nH]c12 (stereo not drawn)	Pf Dd2 inh 11µM
O=C1NCCCCCCN(S(=O)(=O)c2ccc3c(c2)OCCO3)[C@H]2CCCC[C@@H]12	none
COc1cc(C)cc(C(C(=O)O)N2CCN(c3cnccn3)CC2)c1OC (stereo not drawn)	none
CCc1ccc(NC(=O)COc2ccc(-c3nnc4n3CCCC4)cc2)cc1	Pf Dd2 inh 3.98µM
CC1=C[C@@H](CN(C)CCc2ccccn2)[C@H](C(C)C)C[C@H]1Cc1nnc(-c2ccncc2)o1	Pf Dd2 inh 3.55µM
CCCNC(=O)[C@H]1CCC[C@H]1NC(=O)c1ccc(OC)cc1	none
Cc1cnc(C(=O)N2CCCCCC2CN2CCCC2)cn1 (stereo not drawn)	none
COC(=O)CC(=O)CSc1nc2cc(C(=O)NCC(C)C)ccc2c(=O)n1CCc1ccccc1	Pf Dd2 inh 11.2µM
COc1ccccc1-c1ccc2ncc(Nc3ccc(CCO)cc3)n2n1	none
O=C(NCc1ccccc1F)c1ccc(CSc2nc3cccnc3n2Cc2ccccc2)cc1	none
O=c1[nH]c(C2CCCN(Cc3ccc(Cl)cc3)C2)nc2ccc(F)cc12 (stereo not drawn)	Pf Dd2 inh 8.91µM
CC(=O)N1CCCC2(CN[S+](=O)([O-])c3cccnc3O2)C1 (stereo not drawn)	none
COc1cccc(C(=O)NCCC2CCN(C(=O)Nc3ccc(C)c(F)c3)CC2)c1	none
CC(=O)c1cccc(NC(=O)Cn2c(=O)n(-c3cccc(C)c3)c(=O)c3c2cc(C)n3C)c1	none
Cc1cccc(CN2C(=O)c3ccccc3Sc3ccc(C(=O)N4CCCC4)cc32)c1	Pf Dd2 inh 14.1µM
COc1ccc2c(c1)c(=O)c(C(=O)c1ccc(Cl)cc1)cn2CC(=O)Nc1ccc2c(c1)OCO2	none
COc1cccc(-c2noc(N3CCCC3)n2)c1OC	none
COc1ccc(C(C(=O)O)N2CCN(Cc3csc(C)n3)CC2)c(C)c1 (stereo not drawn)	none
N#Cc1cccc(-c2cn3c(n2)N(C(=O)C2CCCO2)CCC3)c1 (stereo not drawn)	none
Cc1cc2nc3n(c(=O)c2n1CC(=O)Nc1ccc2c(c1)OCO2)CCC3	none
Cc1ccc(-c2csc(-c3c(N)c(C(=O)c4ccc5c(c4)OCO5)n4ccccc34)n2)cc1C	none
O=C1CCCCC(CNC(=O)c2ccccn2)N1 (stereo not drawn)	none
CC(=O)N1CC[C@H](c2nc3ccc(C(F)(F)F)cc3[nH]2)C1	none
COc1ccc(C2CC(=O)c3c([nH]c(C(=O)OCc4ccccc4)c3C)C2)cc1OC (stereo not drawn)	none
C#CCN(C)C(=O)C[C@@H]1c2nc(NC(=O)CCCCC)sc2C[C@@H]2[C@](C)(CO)[C@H](O)CC[C@]21C	Pf Dd2 inh 10µM
COc1ccc(-c2[nH]nc3ncc(C(=O)N(C)c4cccnc4)nc23)c(C)c1	none
CCNc1nc2c(s1)C(c1cccc(F)c1)CC(=O)N2 (stereo not drawn)	none
CCOC(=O)c1ccc(NC(=O)C2CCCN(c3cnccn3)C2)cc1 (stereo not drawn)	none
CCC1(CO)CCCN(CCCOc2ccc(C(N)=O)cc2)C1 (stereo not drawn)	none
O=C(CSc1nc2cc(C(=O)NC3CCCC3)ccc2c(=O)n1CC1CCCO1)c1cccc(Cl)c1 (stereo not drawn)	Pf Dd2 inh 10µM
O=C1c2cnc(-c3cccc(CO)c3)nc2OCCN1c1cccc(C(F)(F)F)c1	Pf Dd2 inh 14.1µM
Cn1cc(CN2CCN3C(=O)N(C4CCCCC4)C[C@H]3C2)cn1	none
CC(=O)N1CCc2nc(C(C)C)nc(-c3ccc(O)cc3)c2CC1	none
Cc1cc2c(c3oc(=O)c4ccccc4c13)CN(Cc1ccc(F)cc1)CO2	Pf Dd2 inh 0.79µM
Cc1ccc2oc(=O)c3cnn(CC(=O)Nc4cccc(C(F)(F)F)c4)c3c2c1	Pf Dd2 inh 1.1µM
CCOc1ccc(CN2CCNC(=O)C2CC(=O)N2CCCCCC2)cc1 (stereo not drawn)	none
CCn1nccc1C(=O)N1CC(N(Cc2cccnc2)CC(C)C)C1	none
O=C1N(CCc2ccccc2)c2ccccc2C12CCN([S+](=O)([O-])c1cccs1)C2 (stereo not drawn)	Pf Dd2 inh 7.9µM!
CCC(NCc1cn(CCC(N)=O)c2ccccc12)c1cccs1 (stereo not drawn)	none
Cc1ccc(C(=O)CC2(O)C(=O)N(Cc3ccccc3)c3ccc(Br)cc32)cc1 (stereo not drawn)	Pf Dd2 inh 10µM
O=C(c1ccccc1Cl)N1CCC2(C1)C(=O)N(CCc1ccccc1)c1ccccc12 (stereo not drawn)	none
COC(=O)c1c(NC(=O)COc2cccc(C(F)(F)F)c2)sc2c1CCCC2	none
CC(C)N1CCC[C@H]1c1nc(-c2ccc(OC3CCCCC3)nc2)no1	none
CCOC(=O)c1ccc(CNC(=O)c2cn(CCCc3ccccc3)nn2)o1	none
COc1ccc(CC(=O)N2CCn3c(nnc3-c3ccc(OC)cc3)C2)cc1	none
COc1ccc(-c2nc(-c3nnn4c3COC(c3ccc(C)cc3)C4)no2)cc1 (stereo not drawn)	none
COc1ccc(CNC(=O)CN2CC3CC(C2)[C@H]2CCCC(=O)N2C3)cc1 (stereo partly drawn)	none
Cc1nc2c(c(-c3ccc(Cl)cc3)n1)CN(C(=O)c1ccc(C(F)(F)F)cc1)CC2	none
Cc1nc(CCNC(=O)C2CCCC2)no1	none
Cc1ccc(NC(=O)C2CCCN2S(=O)(=O)c2cccc3nsnc23)c(C)c1 (stereo not drawn)	none
COc1ccc(-c2cc(N3CCC(NC(=O)c4ccc(F)cc4F)C3)n[nH]2)cc1 (stereo not drawn)	none
CCN(CC)[C@H]1[C@@H]2OC[C@@H](O2)[C@@H](NCc2ccccc2OC)[C@@H]1O	none
COc1ccc(C(=O)NCCSc2c(C)[nH]c3ccccc23)cc1	none
Cn1cnc(S(=O)(=O)N2CCC3(CC2)CC(CC(=O)NC2CC2)CCO3)c1 (stereo not drawn)	none
